This passage reports binding signal results from PMC7862700, “An all-to-all approach to the identification of sequence-specific readers for epigenetic DNA modifications on cytosine”.

Common to all, as to assay: DAPPL (digital affinity profiling via proximity ligation, sequencing); 10 mM Tris-HCl pH 7.5, 50 mM NaCl, 1 mM DTT, 4% glycerol, room temperature, 30 min; GST-TFs on glutathione beads, 16-mer random dsDNA library, 0.1% formaldehyde crosslink after washing; high values mean tight binding
The target of one experiment is T1, FLI1 (Homo sapiens, UniProt Q01543 1-452).
T1 sequence: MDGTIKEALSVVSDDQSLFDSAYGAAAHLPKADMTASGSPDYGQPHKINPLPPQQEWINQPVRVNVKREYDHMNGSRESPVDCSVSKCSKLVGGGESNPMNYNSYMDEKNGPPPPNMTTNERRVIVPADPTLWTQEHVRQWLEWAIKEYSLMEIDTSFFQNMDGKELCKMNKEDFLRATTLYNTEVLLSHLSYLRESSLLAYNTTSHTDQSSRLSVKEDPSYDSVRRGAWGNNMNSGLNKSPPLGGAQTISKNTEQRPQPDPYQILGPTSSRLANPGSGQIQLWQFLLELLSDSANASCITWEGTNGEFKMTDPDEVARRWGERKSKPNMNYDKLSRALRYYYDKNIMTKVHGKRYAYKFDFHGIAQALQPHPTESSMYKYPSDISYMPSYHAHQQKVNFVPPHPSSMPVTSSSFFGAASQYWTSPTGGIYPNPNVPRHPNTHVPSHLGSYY
Particulars: protein: recombinant; tags: N-terminal GST; dsDNA, one strand shown. The procedure, abridged:
(§1)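 Pools of DNA-barcoded human transcription factors, expressed in yeast as GST fusions on glutathione beads and combined with a tag-only sample, were incubated with 200 nmole of a 16-mer random double-stranded DNA library. Incubation took 30 min at room temperature in Tris/NaCl/DTT/glycerol buffer and was followed by washing, 0.1% formaldehyde crosslinking, proximity ligation (BsaI/T4 ligase, 1 h, 37 °C), PCR amplification and sequencing on an Illumina NextSeq500. Binding signal is the ratio of a hexamer's read frequency for a factor to its frequency for the tag-only sample.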

In a further experiment the target is T2, ELK1 (Homo sapiens, UniProt P19419 1-428).
T2 sequence: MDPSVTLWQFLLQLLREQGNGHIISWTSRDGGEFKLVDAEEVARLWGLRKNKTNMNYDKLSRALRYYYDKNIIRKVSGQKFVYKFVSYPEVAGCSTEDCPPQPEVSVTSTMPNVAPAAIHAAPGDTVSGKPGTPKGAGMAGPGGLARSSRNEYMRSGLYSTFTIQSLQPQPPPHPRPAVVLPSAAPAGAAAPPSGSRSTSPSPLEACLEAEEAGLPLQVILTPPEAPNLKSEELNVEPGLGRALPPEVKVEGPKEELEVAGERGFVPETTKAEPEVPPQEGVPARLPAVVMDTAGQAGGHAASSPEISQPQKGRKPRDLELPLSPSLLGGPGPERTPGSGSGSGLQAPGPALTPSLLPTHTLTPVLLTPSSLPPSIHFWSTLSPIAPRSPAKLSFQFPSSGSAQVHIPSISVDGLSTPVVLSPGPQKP
Particulars: protein: recombinant; tags: N-terminal GST; dsDNA, one strand shown. In outline:
as §1

For another experiment, the target named is T3, GABPA (Homo sapiens, UniProt Q06546 1-454).
T3 sequence: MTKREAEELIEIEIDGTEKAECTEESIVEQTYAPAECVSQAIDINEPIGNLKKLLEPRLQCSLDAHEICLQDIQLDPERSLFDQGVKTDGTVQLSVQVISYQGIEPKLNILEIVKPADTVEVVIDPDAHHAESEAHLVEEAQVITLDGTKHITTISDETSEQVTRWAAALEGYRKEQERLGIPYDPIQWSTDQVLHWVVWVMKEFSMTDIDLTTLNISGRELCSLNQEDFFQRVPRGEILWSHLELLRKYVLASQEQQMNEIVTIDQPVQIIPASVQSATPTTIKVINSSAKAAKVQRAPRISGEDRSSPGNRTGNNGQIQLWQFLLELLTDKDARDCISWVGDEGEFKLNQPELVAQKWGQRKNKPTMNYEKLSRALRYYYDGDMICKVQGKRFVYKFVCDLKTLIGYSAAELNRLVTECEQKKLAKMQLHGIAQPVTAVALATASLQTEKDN
The settings on record: protein: recombinant; tags: N-terminal GST; dsDNA, one strand shown. The procedure, abridged: as §1

The target of the next experiment is T4, ERG (Homo sapiens, UniProt P11308 1-479).
T4 sequence: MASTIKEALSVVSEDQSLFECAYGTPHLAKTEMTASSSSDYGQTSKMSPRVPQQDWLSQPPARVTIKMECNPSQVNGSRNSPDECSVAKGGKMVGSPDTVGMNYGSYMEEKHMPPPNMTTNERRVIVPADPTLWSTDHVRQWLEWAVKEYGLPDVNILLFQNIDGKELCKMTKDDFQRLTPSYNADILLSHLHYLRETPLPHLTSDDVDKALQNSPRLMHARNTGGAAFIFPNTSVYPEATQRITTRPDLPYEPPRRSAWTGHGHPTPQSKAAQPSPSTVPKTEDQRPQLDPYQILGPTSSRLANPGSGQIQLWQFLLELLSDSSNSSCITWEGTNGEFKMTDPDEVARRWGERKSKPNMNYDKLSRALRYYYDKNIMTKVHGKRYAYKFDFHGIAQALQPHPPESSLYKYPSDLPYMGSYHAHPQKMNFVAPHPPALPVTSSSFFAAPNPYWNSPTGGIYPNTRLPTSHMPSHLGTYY
The settings on record: protein: recombinant; tags: N-terminal GST; dsDNA, one strand shown. In outline: as §1

The target in another experiment is ELF1 (Homo sapiens, UniProt P32519 1-619). The settings on record: protein: recombinant; tags: N-terminal GST; dsDNA, one strand shown. The procedure, abridged:
as §1

For another experiment, the target named is T5, EHF (Homo sapiens, UniProt Q9NZC4 1-300).
T5 sequence: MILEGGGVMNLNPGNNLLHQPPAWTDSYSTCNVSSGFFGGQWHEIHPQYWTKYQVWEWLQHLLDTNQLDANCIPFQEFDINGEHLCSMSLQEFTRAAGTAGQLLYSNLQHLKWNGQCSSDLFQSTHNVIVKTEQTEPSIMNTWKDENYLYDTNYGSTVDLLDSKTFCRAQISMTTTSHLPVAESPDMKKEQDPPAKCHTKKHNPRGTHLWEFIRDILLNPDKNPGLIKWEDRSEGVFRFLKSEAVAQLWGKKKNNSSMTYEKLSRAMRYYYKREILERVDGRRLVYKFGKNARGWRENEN
Particulars: protein: recombinant; tags: N-terminal GST; dsDNA, one strand shown. In outline:
as §1

For the next experiment, the target named is SPI1 (Homo sapiens, UniProt P17947 1-270). The settings on record: protein: recombinant; tags: N-terminal GST; dsDNA, one strand shown. The procedure, abridged: as §1
In another experiment the target is SPIB (Homo sapiens, UniProt Q01892 1-262). The settings on record: protein: recombinant; tags: N-terminal GST; dsDNA, one strand shown. The procedure, abridged: as §1
SPIB, sequence (Q01892 whole entry): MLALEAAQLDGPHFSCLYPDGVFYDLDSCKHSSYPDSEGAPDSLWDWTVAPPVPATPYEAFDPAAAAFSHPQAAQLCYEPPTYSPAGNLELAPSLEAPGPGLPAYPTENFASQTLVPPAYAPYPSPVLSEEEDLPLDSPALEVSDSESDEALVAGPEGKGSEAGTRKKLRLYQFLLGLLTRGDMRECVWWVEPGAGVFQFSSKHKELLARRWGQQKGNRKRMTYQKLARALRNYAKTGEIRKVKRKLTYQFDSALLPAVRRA
The next experiment concerns the target T6, ELK3 (Homo sapiens, UniProt P41970 1-407).
T6 sequence: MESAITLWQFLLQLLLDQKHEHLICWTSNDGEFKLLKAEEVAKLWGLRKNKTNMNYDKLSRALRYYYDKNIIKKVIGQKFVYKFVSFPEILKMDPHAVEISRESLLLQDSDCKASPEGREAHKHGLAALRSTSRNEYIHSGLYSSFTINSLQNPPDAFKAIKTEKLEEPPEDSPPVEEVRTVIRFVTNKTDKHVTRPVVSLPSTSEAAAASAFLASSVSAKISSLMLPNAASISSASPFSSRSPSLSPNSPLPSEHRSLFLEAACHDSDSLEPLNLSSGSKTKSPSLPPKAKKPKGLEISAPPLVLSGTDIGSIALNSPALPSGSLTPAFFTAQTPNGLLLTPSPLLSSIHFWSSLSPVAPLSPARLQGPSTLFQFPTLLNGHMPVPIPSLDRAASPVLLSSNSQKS
The settings on record: protein: recombinant; tags: N-terminal GST; dsDNA, one strand shown. The procedure, abridged: as §1

Another experiment deals with T7, FEV (Homo sapiens, UniProt Q99581 1-238).
T7 sequence: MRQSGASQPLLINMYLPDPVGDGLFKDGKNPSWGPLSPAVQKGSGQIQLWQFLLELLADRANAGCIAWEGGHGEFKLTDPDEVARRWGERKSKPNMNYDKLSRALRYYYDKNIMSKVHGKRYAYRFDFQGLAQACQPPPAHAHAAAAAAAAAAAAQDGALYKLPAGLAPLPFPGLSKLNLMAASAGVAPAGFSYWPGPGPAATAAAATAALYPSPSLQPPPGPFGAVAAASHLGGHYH
The settings on record: protein: recombinant; tags: N-terminal GST; dsDNA, one strand shown. In outline: as §1

A further experiment has as its target ETV5 (Homo sapiens, UniProt P41161 1-510). Particulars: protein: recombinant; tags: N-terminal GST; dsDNA, one strand shown. In outline: as §1
Another experiment deals with HSF1 (Homo sapiens, UniProt Q00613 1-529). The settings on record: protein: recombinant; tags: N-terminal GST; chain copies: 3; dsDNA, one strand shown. The procedure, abridged: as §1
HSF1, sequence (Q00613 whole entry): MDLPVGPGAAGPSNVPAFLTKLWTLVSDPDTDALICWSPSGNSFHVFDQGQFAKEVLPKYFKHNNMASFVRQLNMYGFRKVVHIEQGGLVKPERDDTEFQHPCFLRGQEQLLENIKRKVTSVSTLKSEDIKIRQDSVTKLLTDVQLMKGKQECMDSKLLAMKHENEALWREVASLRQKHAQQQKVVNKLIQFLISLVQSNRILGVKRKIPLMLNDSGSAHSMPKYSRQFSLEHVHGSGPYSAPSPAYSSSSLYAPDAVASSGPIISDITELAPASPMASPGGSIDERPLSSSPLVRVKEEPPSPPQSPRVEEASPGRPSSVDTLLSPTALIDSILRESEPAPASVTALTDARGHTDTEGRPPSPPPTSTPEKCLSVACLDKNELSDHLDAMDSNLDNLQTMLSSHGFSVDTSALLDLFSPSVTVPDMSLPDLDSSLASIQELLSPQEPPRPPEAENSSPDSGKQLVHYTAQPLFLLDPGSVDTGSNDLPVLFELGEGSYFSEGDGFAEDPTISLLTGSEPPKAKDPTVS
A further experiment addresses T8, SPIC (Homo sapiens, UniProt Q8N5J4 1-248).
T8 sequence: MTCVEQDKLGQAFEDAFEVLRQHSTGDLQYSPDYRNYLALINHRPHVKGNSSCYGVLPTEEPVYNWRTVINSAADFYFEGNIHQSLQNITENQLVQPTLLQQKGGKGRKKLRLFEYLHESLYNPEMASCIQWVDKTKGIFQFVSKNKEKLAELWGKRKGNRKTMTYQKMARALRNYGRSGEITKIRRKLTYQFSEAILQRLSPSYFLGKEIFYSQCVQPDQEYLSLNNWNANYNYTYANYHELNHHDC
Particulars: protein: recombinant; tags: N-terminal GST; dsDNA, one strand shown. The procedure, abridged: as §1

For the next experiment, the target named is ELF4 (Homo sapiens, UniProt Q99607 1-663). The settings on record: protein: recombinant; tags: N-terminal GST; dsDNA, one strand shown. The procedure, abridged: as §1
ELF4, sequence (Q99607 whole entry): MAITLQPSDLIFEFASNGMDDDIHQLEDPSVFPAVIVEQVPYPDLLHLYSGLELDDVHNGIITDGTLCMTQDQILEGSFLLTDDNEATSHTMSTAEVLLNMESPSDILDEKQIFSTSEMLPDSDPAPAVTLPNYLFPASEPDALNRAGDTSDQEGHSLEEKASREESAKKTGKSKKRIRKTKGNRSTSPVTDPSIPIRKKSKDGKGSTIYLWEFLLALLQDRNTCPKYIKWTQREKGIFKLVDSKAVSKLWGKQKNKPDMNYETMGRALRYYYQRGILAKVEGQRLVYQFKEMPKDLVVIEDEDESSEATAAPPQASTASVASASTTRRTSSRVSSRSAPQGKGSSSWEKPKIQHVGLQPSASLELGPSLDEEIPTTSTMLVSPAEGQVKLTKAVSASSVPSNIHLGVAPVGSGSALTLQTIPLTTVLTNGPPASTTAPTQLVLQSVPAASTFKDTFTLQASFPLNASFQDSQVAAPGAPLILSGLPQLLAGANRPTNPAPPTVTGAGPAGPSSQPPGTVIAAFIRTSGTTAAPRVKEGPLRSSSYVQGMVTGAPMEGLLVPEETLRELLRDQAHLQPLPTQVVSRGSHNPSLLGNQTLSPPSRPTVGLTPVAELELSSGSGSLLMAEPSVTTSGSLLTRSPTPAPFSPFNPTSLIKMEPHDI
In the next experiment the target is T9, ELK4 (Homo sapiens, UniProt P28324-2 1-405).
T9 sequence: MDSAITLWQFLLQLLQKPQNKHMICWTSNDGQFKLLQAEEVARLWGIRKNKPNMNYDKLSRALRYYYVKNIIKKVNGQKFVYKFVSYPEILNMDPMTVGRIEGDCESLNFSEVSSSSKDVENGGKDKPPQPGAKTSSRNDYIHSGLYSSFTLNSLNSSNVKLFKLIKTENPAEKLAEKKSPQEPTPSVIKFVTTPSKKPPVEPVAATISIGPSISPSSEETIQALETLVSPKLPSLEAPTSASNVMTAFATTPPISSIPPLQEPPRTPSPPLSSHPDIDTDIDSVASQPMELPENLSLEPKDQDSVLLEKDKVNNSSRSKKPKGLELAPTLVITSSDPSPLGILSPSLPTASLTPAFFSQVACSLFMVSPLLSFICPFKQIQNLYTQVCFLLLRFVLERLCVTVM
Particulars: protein: recombinant; tags: N-terminal GST; dsDNA, one strand shown. The procedure, abridged: as §1

For a further experiment, the target named is T10, ETV2 (Homo sapiens, UniProt O00321 1-342).
T10 sequence: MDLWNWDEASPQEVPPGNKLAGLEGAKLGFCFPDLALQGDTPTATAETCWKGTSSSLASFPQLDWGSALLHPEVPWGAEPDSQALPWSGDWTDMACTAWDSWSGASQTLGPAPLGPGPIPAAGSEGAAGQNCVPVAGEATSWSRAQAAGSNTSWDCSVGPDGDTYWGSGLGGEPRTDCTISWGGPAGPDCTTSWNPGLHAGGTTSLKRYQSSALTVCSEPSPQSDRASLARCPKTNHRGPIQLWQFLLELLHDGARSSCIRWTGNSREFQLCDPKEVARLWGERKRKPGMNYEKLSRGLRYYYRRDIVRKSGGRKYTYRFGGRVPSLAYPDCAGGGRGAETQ
Particulars: protein: recombinant; tags: N-terminal GST; dsDNA, one strand shown. In outline: as §1

In another experiment the target is T11, ELF3 (Homo sapiens, UniProt P78545 1-371).
T11 sequence: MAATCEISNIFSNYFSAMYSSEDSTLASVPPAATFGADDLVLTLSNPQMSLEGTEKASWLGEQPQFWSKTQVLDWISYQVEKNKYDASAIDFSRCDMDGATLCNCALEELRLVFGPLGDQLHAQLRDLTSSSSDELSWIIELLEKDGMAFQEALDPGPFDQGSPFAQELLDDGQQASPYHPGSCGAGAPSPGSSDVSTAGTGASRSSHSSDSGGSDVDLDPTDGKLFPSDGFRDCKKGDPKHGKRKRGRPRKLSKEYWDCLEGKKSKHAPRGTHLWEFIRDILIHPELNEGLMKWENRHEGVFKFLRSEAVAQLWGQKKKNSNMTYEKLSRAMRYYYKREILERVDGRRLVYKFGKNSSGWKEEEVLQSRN
Particulars: protein: recombinant; tags: N-terminal GST; dsDNA, one strand shown. In outline:
as §1

Another experiment has as its target ETV1 (Homo sapiens, UniProt P50549 1-477). Particulars: protein: recombinant; tags: N-terminal GST; dsDNA, one strand shown. The procedure, abridged: as §1

ELF1, sequence (P32519 whole entry): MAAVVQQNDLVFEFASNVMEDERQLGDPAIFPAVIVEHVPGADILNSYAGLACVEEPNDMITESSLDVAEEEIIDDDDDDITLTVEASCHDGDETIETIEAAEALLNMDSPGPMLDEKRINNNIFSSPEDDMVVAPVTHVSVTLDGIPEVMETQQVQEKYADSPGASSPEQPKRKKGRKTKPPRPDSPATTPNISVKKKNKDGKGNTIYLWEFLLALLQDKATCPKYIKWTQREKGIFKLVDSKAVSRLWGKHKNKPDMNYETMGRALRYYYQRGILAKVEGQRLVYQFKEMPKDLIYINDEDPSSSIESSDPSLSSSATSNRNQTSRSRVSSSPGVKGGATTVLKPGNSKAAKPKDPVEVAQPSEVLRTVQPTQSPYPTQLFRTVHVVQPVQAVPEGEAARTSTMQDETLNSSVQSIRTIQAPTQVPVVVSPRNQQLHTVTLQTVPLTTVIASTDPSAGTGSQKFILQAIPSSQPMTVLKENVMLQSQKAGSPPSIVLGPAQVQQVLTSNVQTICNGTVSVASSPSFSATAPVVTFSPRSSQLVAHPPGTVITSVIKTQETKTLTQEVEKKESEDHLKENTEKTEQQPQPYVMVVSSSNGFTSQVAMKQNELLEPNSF
ETV1, sequence (P50549 whole entry): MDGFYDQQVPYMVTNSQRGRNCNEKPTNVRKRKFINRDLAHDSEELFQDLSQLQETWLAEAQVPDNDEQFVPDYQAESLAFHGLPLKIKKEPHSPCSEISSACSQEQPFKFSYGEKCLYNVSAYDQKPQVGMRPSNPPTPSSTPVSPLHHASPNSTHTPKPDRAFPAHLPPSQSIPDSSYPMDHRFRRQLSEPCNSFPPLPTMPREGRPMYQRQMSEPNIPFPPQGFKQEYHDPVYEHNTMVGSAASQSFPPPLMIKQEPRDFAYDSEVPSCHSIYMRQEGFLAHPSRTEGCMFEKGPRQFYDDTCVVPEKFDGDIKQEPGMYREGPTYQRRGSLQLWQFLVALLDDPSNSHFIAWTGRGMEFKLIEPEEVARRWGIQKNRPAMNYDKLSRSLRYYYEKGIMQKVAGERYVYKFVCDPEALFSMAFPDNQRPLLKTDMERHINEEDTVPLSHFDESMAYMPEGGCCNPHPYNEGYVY
ETV5, sequence (P41161 whole entry): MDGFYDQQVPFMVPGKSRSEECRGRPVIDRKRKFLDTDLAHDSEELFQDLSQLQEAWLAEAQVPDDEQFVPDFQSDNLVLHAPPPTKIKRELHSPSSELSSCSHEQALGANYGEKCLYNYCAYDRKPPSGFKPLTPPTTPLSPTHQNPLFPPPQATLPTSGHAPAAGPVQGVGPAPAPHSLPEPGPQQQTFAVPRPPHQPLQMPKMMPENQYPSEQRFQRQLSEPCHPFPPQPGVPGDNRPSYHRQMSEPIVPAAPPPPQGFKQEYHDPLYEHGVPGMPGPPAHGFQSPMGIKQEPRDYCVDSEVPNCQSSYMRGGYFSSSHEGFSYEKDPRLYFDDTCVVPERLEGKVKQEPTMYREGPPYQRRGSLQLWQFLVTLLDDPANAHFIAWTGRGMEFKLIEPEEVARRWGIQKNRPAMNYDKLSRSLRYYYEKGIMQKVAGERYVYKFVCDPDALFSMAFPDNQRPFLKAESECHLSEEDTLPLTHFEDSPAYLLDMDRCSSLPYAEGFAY

For ACTGCG, the binding signal in the experiment with FLI1 was 1.24 fold enrichment (6-mer frequency, TF over GST control); in the experiment with ELK1, 1.32 fold enrichment (6-mer frequency, TF over GST control); with GABPA, 1.26 fold enrichment (6-mer frequency, TF over GST control); with ERG it was 1.26 fold enrichment (6-mer frequency, TF over GST control); with ELF1, 1.35 fold enrichment (6-mer frequency, TF over GST control); with EHF, 1.37 fold enrichment (6-mer frequency, TF over GST control). Besides, the binding signal in the experiment with SPI1 was 1.33 fold enrichment (6-mer frequency, TF over GST control); in the experiment with SPIB, 1.3 fold enrichment (6-mer frequency, TF over GST control); with ELK3, 1.25 fold enrichment (6-mer frequency, TF over GST control); with FEV, 1.26 fold enrichment (6-mer frequency, TF over GST control); in the experiment with ETV5 it was 1.21 fold enrichment (6-mer frequency, TF over GST control); in the experiment with HSF1, 1.06 fold enrichment (6-mer frequency, TF over GST control). The binding signal is 1.14 fold enrichment (6-mer frequency, TF over GST control) with SPIC; 1.28 fold enrichment (6-mer frequency, TF over GST control) with ELF4; 1.06 fold enrichment (6-mer frequency, TF over GST control) with ELK4; 1.42 fold enrichment (6-mer frequency, TF over GST control) with ETV2; 1.16 fold enrichment (6-mer frequency, TF over GST control) in the experiment with ELF3; 1.27 fold enrichment (6-mer frequency, TF over GST control) with ETV1.
